Results published in PubChem BioAssay (Tox21).
Inconclusive results are not listed. Activity calls are given as the source filed them. Unless noted, calls follow the shape of the dose curve; as a rule, active = well fitted curve in the direction sought with a large enough effect in the repeat runs; inconclusive = weak or mixed curves; inactive = no such curve, though single readings can be large; an effect the other way counts as inactive or inconclusive.

Legend:
[1] = A CellTox Green Cytotoxicity Assay to monitor cytotoxicity in HepG2 cells - 8 hour (AID 1224890); also: nearly all actives have a fitted effect of over 45% in size
Method in brief: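 Real-time cytotoxicity: fluorescence of a cell-impermeant cyanine dye binding DNA of dead HepG2 cells, measured repeatedly (0–40 h) during compound exposure at 37 C. Cells seeded 600/well with reagent, dosed after 5 h.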

[2] = qHTS assay to identify small molecule antagonists of the androgen receptor (AR) signaling pathway using the MDA cell line in the presence of 0.5 nM R1881 - cell viability counter screen (AID 1259242); also: nearly all actives have a fitted effect of over 45% in size
Method in brief: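 Live-cell protease activity was measured by CellTiter-Fluor fluorescence after 30 min. Before that, MDA-kb2 MMTV-luciferase cells had 16 hr at 37C without CO2, exposed to test compounds and 0.5 nM R1881 final.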

[3] = biological target: Estrogen receptor (Homo sapiens) (UniProt P03372); assay: qHTS assay to identify small molecule antagonists of the estrogen receptor alpha (ER-alpha) signaling pathway using the BG1 cell line in the presence of 0.1 nM 17-beta-estradiol (AID 1259244); also: nearly all actives have a fitted effect of over 50% in size
Sequence of Estrogen receptor (Homo sapiens) (P03372 whole entry, looked up): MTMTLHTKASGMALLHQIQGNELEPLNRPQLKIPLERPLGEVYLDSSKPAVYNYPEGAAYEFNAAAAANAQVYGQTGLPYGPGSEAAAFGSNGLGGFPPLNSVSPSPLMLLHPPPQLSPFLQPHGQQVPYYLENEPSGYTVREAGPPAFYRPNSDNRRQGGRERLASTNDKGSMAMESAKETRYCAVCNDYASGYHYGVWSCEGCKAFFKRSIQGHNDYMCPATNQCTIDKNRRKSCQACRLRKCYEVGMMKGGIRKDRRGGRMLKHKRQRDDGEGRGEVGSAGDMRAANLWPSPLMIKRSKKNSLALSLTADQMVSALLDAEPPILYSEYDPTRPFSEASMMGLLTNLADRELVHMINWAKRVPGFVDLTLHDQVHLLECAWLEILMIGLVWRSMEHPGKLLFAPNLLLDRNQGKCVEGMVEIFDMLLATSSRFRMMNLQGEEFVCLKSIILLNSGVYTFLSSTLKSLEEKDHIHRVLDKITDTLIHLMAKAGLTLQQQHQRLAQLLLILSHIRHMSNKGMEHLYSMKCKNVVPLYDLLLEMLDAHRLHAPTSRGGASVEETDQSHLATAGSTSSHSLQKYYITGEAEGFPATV
Method in brief: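 Luciferase luminescence (ONE-Glo, 30 min at room temperature) was read after 22 hr at 37C exposure to compounds plus 17beta-estradiol at 0.1 nM final. Cells were VM7Luc4E2 with endogenous ER-alpha and an ERE-driven luciferase, pre-cultured 5 days in hormone-depleted medium.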

[4] = qHTS assay to identify small molecule HDAC inhibitors (AID 1259364); also: nearly all actives have a fitted effect of over 45% in size; also: potency is read from the fitted curve at half-maximal effect; as to activity change, negative = inhibition: top concentration of the series differs between compounds
Method in brief: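 Luminescence read after 30 min room-temperature HDAC-Glo incubation measures cellular class I/II HDAC activity. Compounds were applied for 2 hr at 37 C to HCT-116 wild-type cells seeded the day before.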

[5] = qHTS assay to identify small molecule HDAC inhibitors - cell viability counter screen (AID 1259365); also: series mostly up to about 92 µM; nearly all actives have a fitted effect of over 50% in size
Method in brief: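 Luminescence from CellTiter-Glo, developed 30min at room temperature, reports viability of wild-type HCT-116 cells treated 2hr with compounds at 37 C and 5% CO2 after overnight plating.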

[6] = qHTS assay to identify small molecule agonists of the sonic hedgehog signaling (Shh) pathway - cell viability counter screen (AID 1259366); also: nearly all actives have a fitted effect of over 50% in size
Method in brief: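 Cytotoxicity counter screen run in the same wells as the Shh reporter assay. NIH/3T3 cells carrying a Gli1 response element–driven luciferase were treated with DMSO-dissolved compounds for 24hr, and live-cell protease activity was measured with CellTiter-Fluor.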

[7] = qHTS assay to identify small molecule antagonists of the sonic hedgehog signaling (Shh) pathway - cell viability counter screen (AID 1259367); also: nearly all actives have a fitted effect of over 55% in size
Method in brief: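 Viability was read by CellTiter-Fluor fluorescence in the same wells, reagent added 23 hr into compound treatment and incubated 1 hr at 37C. The 3T3 Gli1-Luc reporter cells (2,000/well) received conditioned medium after compound and ran 24 hr.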

[8] = qHTS assay to identify small molecule agonists of the sonic hedgehog signaling (Shh) pathway (AID 1259368; calls by dose curve; also: nearly all actives have a fitted effect of over 15% in size; also: potency is read from the fitted curve at half-maximal effect;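 as to activity change: NIH/3T3-derived 3T3Gli1-Luc cells carrying a stable Gli1-driven firefly luciferase reporter; series mostly up to about 92 µM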)
Method in brief: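 Luminescence was read after 30 min at room temperature with luciferase reagent. Before that, 3T3Gli1-Luc cells (NIH/3T3 clone, stable Gli1-Luc reporter; 2,000/well) were exposed to compounds for 24 hr at 37C, 5% CO2, compounds being added 4 hr post-plating.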

[9] = qHTS assay to identify small molecule antagonists of the sonic hedgehog signaling (Shh) pathway (AID 1259369; calls by dose curve; also: nearly all actives have a fitted effect of over 45% in size)
Method in brief: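 Antagonist mode: compound added to 3T3 Gli1-Luc cells followed by conditioned-medium stimulation, 24 h at 37 C, 5% CO2. Inhibition taken as loss of Gli1-driven luciferase luminescence.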

[10] = qHTS assay to identify small molecule agonists of the estrogen receptor beta (ER-beta) signaling pathway - cell viability counter screen (AID 1259380); also: nearly all actives have a fitted effect of over 30% in size; also: potency is read from the fitted curve at half-maximal effect
Method in brief: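 Cell viability counter screen: CellTiter-Glo luminescence (30 min, room temperature) measured in the same wells as the beta-lactamase readout, after 16 hr compound exposure at 37C of ER-beta-bla HEK293T cells in 2% charcoal-stripped FBS medium.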

[11] = biological target: Estrogen receptor (Homo sapiens) (UniProt P03372); assay: qHTS assay to identify small molecule agonists of the estrogen receptor alpha (ER-alpha) signaling pathway in the presence of an antagonist (AID 1259383; calls by dose curve; also: nearly all actives have a fitted effect of over 15% in size; also: potency is read from the fitted curve at half-maximal effect; as to activation: top concentration of the series differs between compounds)
Method in brief: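 Agonist-mode confirmation run in the presence of 10.0nM (final) ICI-182,780 antagonist. The reporter was ERE-driven luciferase in VM7Luc4E2 cells, grown in charcoal-stripped serum. Cells were exposed to 15-concentration compound series for 22hr, then ONE-Glo luminescence was read.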

[12] = qHTS assay to identify small molecule agonists or antagonists of the thyroid stimulating hormone receptor (TSHR) signaling pathway - wild type cell line counter screen (AID 1259384; calls by dose curve)
Method in brief: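 Counter screen in untransfected Hek293: compounds (15-point titration, triplicate) plus phosphodiesterase inhibitor Ro20-1724 added after 18 h plating; 30 min RT. Intracellular cAMP via competitive d2/cryptate immunoassay, 1 h incubation.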

[13] = qHTS assay to identify small molecule agonists of the androgen receptor (AR) signaling pathway in the presence of an antagonist - cell viability counter screen (AID 1259379); also: nearly all actives have a fitted effect of over 25% in size; also: potency is read from the fitted curve at half-maximal effect;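 as to activity change, negative = cytotoxicity: MDA-kb2 human breast cancer cells carrying an MMTV luciferase reporter; series mostly up to about 92 µM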
Method in brief: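 Cytotoxicity counter-screen run in the same wells as the nilutamide-challenged (3.0 µM final) AR agonist assay in MDA-kb2 cells. Compounds tested at 15 concentrations for 16 h, 37 °C without CO2; CellTiter-Fluor fluorescence read.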

[14] = qHTS assay to identify small molecule antagonists of the estrogen receptor beta (ER-beta) signaling pathway - cell viability counter screen (AID 1259382);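 also: HEK293T cells carrying ER-beta-UAS-bla reporter stimulated with estradiol; series mostly up to about 92 µM; nearly all actives have a fitted effect of over 55% in size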
Method in brief: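 Cytotoxicity was measured in the same wells by CellTiter-Glo luminescence after 30 min at room temperature. Cells were ER-beta-bla HEK293T in charcoal-stripped serum, given compound together with 1 nM E2 and incubated 16 h at 37C.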

[15] = biological target: Estrogen receptor beta (Homo sapiens) (UniProt Q92731); assay: qHTS assay to identify small molecule agonists of the estrogen receptor beta (ER-beta) signaling pathway (AID 1259377; active = well fitted activation curve with a large enough effect in the signal ratio in the repeat runs, not every such curve was filed as active; the % refers to the signal ratio; also: potency is read from the fitted curve at half-maximal effect)
Sequence of Estrogen receptor beta (Homo sapiens) (Q92731 whole entry, looked up): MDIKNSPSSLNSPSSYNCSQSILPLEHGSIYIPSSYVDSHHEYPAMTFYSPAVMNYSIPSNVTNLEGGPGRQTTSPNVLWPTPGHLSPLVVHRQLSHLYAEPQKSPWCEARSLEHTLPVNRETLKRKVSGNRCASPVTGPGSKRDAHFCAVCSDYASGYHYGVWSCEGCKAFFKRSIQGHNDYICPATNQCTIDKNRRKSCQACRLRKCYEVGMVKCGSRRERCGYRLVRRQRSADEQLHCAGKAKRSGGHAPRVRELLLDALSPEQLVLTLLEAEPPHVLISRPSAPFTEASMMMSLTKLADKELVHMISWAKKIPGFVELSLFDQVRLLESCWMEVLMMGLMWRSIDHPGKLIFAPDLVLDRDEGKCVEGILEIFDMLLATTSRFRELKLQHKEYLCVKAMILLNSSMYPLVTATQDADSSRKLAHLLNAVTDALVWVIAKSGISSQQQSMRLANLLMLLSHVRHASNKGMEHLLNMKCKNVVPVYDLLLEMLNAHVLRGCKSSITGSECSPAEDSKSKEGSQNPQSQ
Method in brief: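 HEK293T ER-beta-UAS-bla; 2% charcoal-stripped FBS; cells pre-incubated 6 hr, compound 16 hr, 37C/5% CO2; LiveBLAzer B/G FRET substrate 2 h RT; fluorescence intensity read.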

[16] = biological target: Estrogen receptor beta (Homo sapiens) (UniProt Q92731); assay: qHTS assay to identify small molecule antagonists of the estrogen receptor beta (ER-beta) signaling pathway (AID 1259378; active = well fitted inhibition curve with a large enough effect in the signal ratio in the repeat runs, not every such curve was filed as active; the % refers to the signal ratio)
Method in brief: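 Antagonist mode: compounds added to beta-lactamase reporter HEK293T ER-beta-UAS cells stimulated with E2 (1nM final), 16 hr at 37C. LiveBLAzer B/G FRET substrate, 2 hours room temperature, fluorescence read-out.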

[17] = biological target: Androgen receptor (Homo sapiens) (UniProt P10275); assay: qHTS assay to identify small molecule antagonists of the androgen receptor (AR) signaling pathway using the MDA cell line in the presence of 0.5 nM R1881 (AID 1259243); also: nearly all actives have a fitted effect of over 50% in size
Sequence of Androgen receptor (Homo sapiens) (P10275 whole entry, looked up): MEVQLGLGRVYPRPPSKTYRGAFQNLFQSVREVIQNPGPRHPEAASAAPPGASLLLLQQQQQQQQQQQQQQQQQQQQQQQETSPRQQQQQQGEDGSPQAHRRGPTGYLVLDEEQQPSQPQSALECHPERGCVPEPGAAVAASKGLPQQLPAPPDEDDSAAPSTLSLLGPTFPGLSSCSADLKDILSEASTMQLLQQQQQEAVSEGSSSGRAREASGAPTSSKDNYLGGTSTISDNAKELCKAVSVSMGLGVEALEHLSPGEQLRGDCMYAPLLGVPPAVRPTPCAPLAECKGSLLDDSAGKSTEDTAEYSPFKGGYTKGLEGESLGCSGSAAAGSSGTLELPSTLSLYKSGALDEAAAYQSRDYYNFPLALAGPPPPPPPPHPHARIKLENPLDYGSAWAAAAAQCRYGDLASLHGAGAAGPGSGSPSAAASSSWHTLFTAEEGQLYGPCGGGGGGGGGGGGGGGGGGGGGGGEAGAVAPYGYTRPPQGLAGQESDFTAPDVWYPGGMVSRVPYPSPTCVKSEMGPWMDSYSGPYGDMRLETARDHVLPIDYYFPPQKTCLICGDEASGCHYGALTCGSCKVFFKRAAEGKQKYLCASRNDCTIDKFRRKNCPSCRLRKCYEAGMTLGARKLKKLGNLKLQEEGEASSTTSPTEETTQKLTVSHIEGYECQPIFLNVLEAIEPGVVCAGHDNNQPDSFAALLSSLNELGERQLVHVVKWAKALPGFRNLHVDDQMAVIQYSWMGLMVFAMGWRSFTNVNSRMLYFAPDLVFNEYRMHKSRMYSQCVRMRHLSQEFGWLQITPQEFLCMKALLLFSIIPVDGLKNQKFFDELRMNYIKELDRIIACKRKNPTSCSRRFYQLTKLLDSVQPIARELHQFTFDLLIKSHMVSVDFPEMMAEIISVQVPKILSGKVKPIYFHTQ
Method in brief: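 Luminescent reporter readout (ONE-Glo, 30 min, room temperature) after 16 hr co-treatment of MDA-kb2 cells with test compounds and 0.5 nM R1881 final, at 37C without CO2. The MMTV-driven luciferase responds to both AR and GR.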

[18] = biological target: Androgen receptor (Homo sapiens) (UniProt P10275); assay: qHTS assay to identify small molecule agonists of the androgen receptor (AR) signaling pathway in the presence of an antagonist (AID 1259381; calls by dose curve; also: nearly all actives have a fitted effect of over 15% in size)
Method in brief: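 Agonist-mode confirmation run against 3.0 uM final nilutamide: compounds titrated at 15 concentrations onto MDA-kb2 MMTV-luciferase reporter cells. Luminescence measured with ONE-Glo following 16 hr incubation, 37C, 0% CO2.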

[19] = qHTS assay to identify small molecule antagonists of the estrogen receptor alpha (ER-alpha) signaling pathway using the BG1 cell line in the presence of 0.1 nM 17-beta-estradiol - cell viability counter screen (AID 1259241); also: nearly all actives have a fitted effect of over 40% in size
Method in brief: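 VM7Luc4E2, 4,000 cells/well, phenol red-free medium + 10% charcoal-stripped FBS; 24 hr plating; cpd + 0.1 nM E2 final, 22 hr 37C/5% CO2; CellTiter-Fluor 30 min, fluorescence.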

[20] = qHTS assay to identify small molecule phospholipidosis (PLD) inducers (AID 1259344; active = well fitted curve in the direction sought with a large enough effect; an effect the other way counts as inactive or inconclusive)
Method in brief: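 Phospholipid accumulation was scored by imaging: fixed, Hoechst-counterstained HepG2 cells stained with LipidTOX Red after 24 h compound exposure at 37 C. Read-outs were pit count and pit intensity per well or per cell, with amiodarone and DMSO controls.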
% is scaled to controls: 0 for no effect and ±100 for the full control effect.

Nc1cccc2c(=O)[nH][nH]c(=O)c12
inactive: Potency [1] | Potency [2] | Potency [3] | Potency [4] | outcome [5] | Potency [6] | Potency [7] | Potency [8] | Potency [9] | Potency [11] | outcome [12]
active: Potency [10] 24.5 µM

C=CC(=O)NC(C)(C)C
inactive: Potency [1] | Potency [2] | Potency [3] | Potency [4] | outcome [5] | Potency [6] | Potency [7] | Potency [8] | Potency [9] | Potency [13] | Potency [10] | Potency [14] | Potency [11] | outcome [12]

Oc1ccc(Oc2ccccc2)cc1
inactive: Potency [2] | Potency [3] | Potency [4] | outcome [5] | Potency [6] | Potency [7] | Potency [8] | Potency [13] | Potency [10] | Potency [14] | outcome [12]
active: Potency [15] 11.6 µM | Potency [11] 41 µM

O=C(O)c1c2ccccc2cc2ccccc12
inactive: Potency [1] | Potency [2] | Potency [3] | Potency [4] | outcome [5] | Potency [6] | Potency [7] | Potency [8] | Potency [9] | Potency [15] | Potency [16] | Potency [10] | Potency [14] | Potency [11] | outcome [12]

O=C1c2ccccc2C(=O)C1c1ccc2ccccc2n1
active: Potency [4] 1.91 µM | Potency [8] 0.121 µM
inactive: Potency [1] | Potency [2] | outcome [5] | Potency [6] | Potency [9] | Potency [15] | Potency [13] | Potency [10] | Potency [14] | outcome [12]

O=c1[nH]nc(-c2ccc([N+](=O)[O-])o2)o1
active: Potency [13] 54.5 µM
inactive: Potency [1] | Potency [3] | Potency [4] | outcome [5] | Potency [8] | Potency [16] | Potency [10] | Potency [14] | Potency [11] | outcome [12]

CC1(C)[C@@H]2CC[C@]3(C2)[C@@H]1C(=O)CCC3(C)C
inactive: Potency [1] | Potency [17] | Potency [3] | Potency [4] | outcome [5] | Potency [6] | Potency [7] | Potency [8] | Potency [9] | Potency [15] | Potency [16] | Potency [13] | Potency [18] | Potency [14] | Potency [11] | outcome [12]

CCCC(=O)OCCC(C)C
inactive: Potency [19] | Potency [2] | Potency [17] | Potency [3] | Potency [4] | outcome [5] | Potency [6] | Potency [7] | Potency [8] | Potency [9] | Potency [13] | Potency [10] | Potency [18] | Potency [14] | Potency [11] | outcome [12]

CC1=CC(=C(c2ccc(N)cc2)c2ccc(N)cc2)C=CC1=N
inactive: cytotoxicity increase [1] 1.46% [at 6.97 µM] | viability change, negative = cytotoxic [2] -23% [at 8.39 µM] | Potency [20] | activity change, negative = inhibition [4] -3.34% [at 8.39 µM] | activity change, negative = cytotoxicity [5] -17.7% [at 8.39 µM] | activity change [8] -2.79% [at 8.39 µM, active compounds read high] | activity change, negative = inhibition [9] -22.7% [at 8.39 µM] | activation [15] -6.24% [at 8.39 µM] | activation [11] 0.281% [at 8.39 µM] | cAMP activity change [12] -1.93% [at 8.39 µM]
